# According to the supplement of paper PMC9135407:
# Where “and” joins values, the source holds several entries; their conditions need not be identical. Identical values can stand only once. Counter-ions that a name gives are not always drawn. Out of some 5,800 compounds screened, about 620 (11%) showed activity. The sample holds actives, similar compounds and a random draw of the others, so the mix is not that of the screen. Values without a mark were called inactive.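 Rule for the calls: active = score above a cut-off or among the top three wells of a plate; in these data no inactive exceeds 0.85.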
# Test system: primary human hepatic stellate cells (donor 1)
# Test: scaled lipid accumulation score (0 = DMSO-like, 1 = nortriptyline-like); higher = stronger HSC inactivation (lipid re-accumulation), active = hit call of the paper
# Conditions: 48 h
# Description: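 Primary lipid accumulation screen in primary human hepatic stellate cell myofibroblasts (donor 1, passage 8) in 384-well plates. 100 nL of library compound was pin-transferred into 30 µL medium in duplicate, and cells were treated for 48 h. The 'Scaled' score combines distance from plate baseline, toxicity and reproducibility penalties, and is normalised to nortriptyline (positive) and DMSO (negative) controls on each plate. A hit is defined as scaled >0.85 or among the top 3 wells per plate.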
# [1] = library stock concentration: 10 mM
# [2] = library stock concentration: 1 mM
# [3] = library stock concentration: 8.6 mM
# [4] = library stock concentration: 3.33 mM
smiles,measurement,setting,value
CC[C@H]1CN2CCc3cc(OC)c(OC)cc3[C@@H]2C[C@@H]1C[C@H]1NCCc2cc(OC)c(OC)cc21.Cl.Cl [Emetine dihydrochloride],scaled lipid accumulation score,,0.98 (active)
CC[C@H]1CN2CCc3cc(OC)c(OC)cc3C2C[C@@H]1CC1NCCc2cc(OC)c(OC)cc21.Cl.Cl (some centres not stated) [Emetine],scaled lipid accumulation score,library stock concentration: 3.6 mM,1.37 (active)
CC[C@H]1CN2CCc3cc(OC)c(OC)cc3[C@@H]2C[C@@H]1C[C@H]1NCCc2cc(OC)c(OC)cc21 [Emetine dihydrochloride hydrate],scaled lipid accumulation score,[1],0.835
COc1cc2c(cc1OC)C1CC(=O)C(CC(C)C)CN1CC2 (configuration not stated) [Tetrabenazine],scaled lipid accumulation score,[1],≤ 0 and ≤ -0.001
COc1cc2c(cc1OC)C(C)NCC2 (configuration not stated),scaled lipid accumulation score,,0.537
CC[C@H]1CN2CCc3cc(OC)c(OC)cc3[C@@H]2C[C@@H]1C[C@H]1NCCc2cc(OC)c(OC)cc21 [Emetine],scaled lipid accumulation score,[1],0.627
CC(=O)[C@H]1CC[C@H]2[C@@H]3CC[C@H]4C[C@](C)(O)CC[C@]4(C)[C@H]3CC[C@]12C [Ganaxolone],scaled lipid accumulation score,[1],0.134 and ≤ -0.001
CCCCCCC(=O)O[C@H]1CC[C@H]2[C@@H]3C[C@@H](O)C4=CC(=O)CC[C@]4(C)[C@H]3CC[C@]12C [6.beta.-Testosterone Enanthate],scaled lipid accumulation score,[2],0.05
c1ccc(/N=N/c2ccccc2)cc1 [Azobenzene],scaled lipid accumulation score,[1],≤ 0
CC1=C2[C@H]3OC(=O)[C@@H](C)[C@@H]3CC[C@@]2(C)C=CC1=O [alpha-Santonin],scaled lipid accumulation score,,≤ 0
C[C@H]1CC[C@]2(NC1)O[C@H]1C[C@H]3[C@@H]4CC[C@H]5C[C@@H](O)CC[C@]5(C)[C@H]4CC[C@]3(C)[C@H]1[C@@H]2C [Tomatidine],scaled lipid accumulation score,,0.117
C[C@H]1O[C@@H](O[C@H]2CC[C@]3(C=O)[C@H]4CC[C@]5(C)[C@@H](C6=CC(=O)OC6)CC[C@]5(O)[C@@H]4CC[C@]3(O)C2)C[C@H](O)[C@@H]1O [Helveticoside],scaled lipid accumulation score,,0.504
C[C@]12CCC3C(CC[C@]4(O)C[C@@H](O)CC[C@]34C=O)[C@@]1(O)CCC2C1=CC(=O)OC1 (some centres not stated) [Strophanthidin],scaled lipid accumulation score,[1],1.12 (active)
C[C@]12CC[C@H]3[C@@H](CC[C@]4(O)C[C@@H](O)CC[C@]34C=O)[C@@]1(O)CC[C@@H]2C1=CC(=O)OC1 [Strophanthidin],scaled lipid accumulation score,,0.887 (active)
CCN1C[C@]2(COC(=O)c3ccccc3N3C(=O)C[C@H](C)C3=O)CC[C@H](OC)[C@@]34[C@@H]5C[C@H]6[C@H](OC)[C@@H]5[C@](O)(C[C@@H]6OC)[C@](O)([C@@H](OC)[C@H]23)[C@@H]14 [Methyllycaconitine citrate],scaled lipid accumulation score,[1],≤ -0.006
CCC1(c2ccc(N)cc2)CCC(=O)NC1=O (racemic) [Dl-aminoglutethimide],scaled lipid accumulation score,[3],0.005
NC(CP(=O)(O)O)C(=O)O (configuration not stated),scaled lipid accumulation score,[1],0.082
CCCCCCCCCCCCCCCCOCC(COP(=O)([O-])OCC[N+](C)(C)C)OC(C)=O (stereo not drawn) [Enantio-PAF C16],scaled lipid accumulation score,[2],0.064
O=C(Oc1ccc([N+](=O)[O-])cc1)N1CCC(C(O)(c2ccc3c(c2)OCO3)c2ccc3c(c2)OCO3)CC1,scaled lipid accumulation score,[4],≤ 0
same,scaled lipid accumulation score,[1],≤ -0.001
C=CCc1ccc2c(c1)OCO2 [Safrole],scaled lipid accumulation score,[1],0.109
O=[N+]([O-])/C=C/c1ccc2c(c1)OCO2,scaled lipid accumulation score,[1],0.967 (active)
c1cc2c(cc1[C@H]1OC[C@H]3[C@@H]1CO[C@@H]3c1ccc3c(c1)OCO3)OCO2 [Sesamin],scaled lipid accumulation score,[4],≤ 0
same,scaled lipid accumulation score,[1],≤ 0
O=[N+]([O-])/C=C/c1ccc2c(c1)OCO2 [Syk Inhibitor III],scaled lipid accumulation score,[4],0.609
O=[N+]([O-])C=Cc1ccc2c(c1)OCO2,scaled lipid accumulation score,[4],1.44 (active)
same,scaled lipid accumulation score,[1],0.901 (active)
C=C1C/C(=C/C)C(=O)O[C@@H]2CCN3CC=C(COC(=O)[C@]1(C)O)[C@H]23 [Seneciphylline],scaled lipid accumulation score,,≤ 0
CCCCC/C=C\C/C=C\C/C=C\C/C=C\CCCC(=O)NOCCO [oxy-Arachidonoyl Ethanolamide],scaled lipid accumulation score,[2],0.014
C[C@H](N)C(=O)N[C@@H](C)C(=O)N[C@@H](Cc1ccccc1)C(=O)CCl,scaled lipid accumulation score,library stock concentration: 14.7 mM,0.708
CC(=O)O[C@@]12C[C@@H](C)[C@@]3(O)[C@@H](C=C(CO)C[C@]4(O)C(=O)C(C)=C[C@@H]34)[C@@H]1C2(C)C [Prostratin],scaled lipid accumulation score,[2],0.583 (active)
CCCCCCCCCCCCCC(=O)O[C@@H]1[C@@H](C)[C@@]2(O)[C@@H](C=C(CO)C[C@]3(O)C(=O)C(C)=C[C@@H]23)[C@@H]2C(C)(C)[C@]12OC(C)=O [Phorbol 12-myristate 13-acetate] [listing 1 of 2 here],scaled lipid accumulation score,[1],≤ 0
CCCCCCCCCCCCCC(=O)O[C@@H]1[C@@H](C)[C@@]2(O)[C@@H](C=C(CO)C[C@]3(O)C(=O)C(C)=C[C@@H]23)[C@@H]2C(C)(C)[C@]12OC(C)=O [Phorbol 12-myristate 13-acetate] [listing 2 of 2 here],scaled lipid accumulation score,library stock concentration: 8.1 mM,0.934 (active)
CC(=O)O[C@@H]1CC[C@@]2(C)[C@@H](CC[C@@H]3[C@@H]2CC[C@]2(C)C(=O)CC[C@@H]32)C1 [Androsterone acetate],scaled lipid accumulation score,[1],≤ -0.027
C=CCN1CC[C@]23c4c5ccc(O)c4O[C@H]2/C(=N/N=C2\CC[C@@]4(O)[C@H]6Cc7ccc(O)c8c7[C@@]4(CCN6CC=C)[C@H]2O8)CC[C@@]3(O)[C@H]1C5 [Naloxonazine 2HCl],scaled lipid accumulation score,library stock concentration: 3.1 mM,0.144
N[C@@H]1C[C@H]1c1ccccc1.N[C@H]1C[C@@H]1c1ccccc1 [Tranylcypromine],scaled lipid accumulation score,library stock concentration: 80 uM,≤ 0
same,scaled lipid accumulation score,library stock concentration: 400 uM,≤ 0
same,scaled lipid accumulation score,library stock concentration: 2 mM,≤ 0
same,scaled lipid accumulation score,[1],≤ 0
same,scaled lipid accumulation score,library stock concentration: 15 mM,≤ -0.003
N[C@@H]1C[C@H]1c1ccccc1.N[C@H]1C[C@@H]1c1ccccc1 [Tranylcypromine sulfate],scaled lipid accumulation score,[3],≤ 0
same,scaled lipid accumulation score,[1],≤ 0
C=C(C)[C@@H]1CCC(C)=C[C@H]1C1=C(O)C(=O)C(CCCCC)=CC1=O,scaled lipid accumulation score,[2],0.055
CC1=C2C(=CO[C@H](C)[C@H]2C)C(O)=C(C(=O)O)C1=O [Citrinin],scaled lipid accumulation score,[1],≤ 0
Cn1c2cccc(=O)c-2nc2ccccc21 [Pyocyanin],scaled lipid accumulation score,[2],≤ 0
CC(=O)OC1CN2CCC1CC2 (configuration not stated),scaled lipid accumulation score,[1],0.001
CCCCC/C=C\C/C=C\C/C=C\C/C=C\CCCC(=O)NC1CC1 [Arachidonoyl Cyclopropylamide],scaled lipid accumulation score,[2],≤ 0
"CN(C(=O)Cc1ccc(Cl)c(Cl)c1)C(CN1CCCC1)c1cccc(OCC(=O)O)c1 (configuration not stated) [ICI 204,448 hydrochloride]",scaled lipid accumulation score,[1],0.053
CN(C(=O)Cc1ccccc1)C(CN1CCCC1)c1ccccc1 (configuration not stated) [N-MPPP Hydrochloride],scaled lipid accumulation score,[1],0.172
"CN(C(=O)Cc1ccc(Cl)c(Cl)c1)[C@H](CN1CCCC1)c1ccccc1.Cl [ICI-199,441 hydrochloride]",scaled lipid accumulation score,[1],1.58 (active)
CCCCCc1cc(O)c2c(c1)OC(C)(C)C1CCC(C(=O)O)=CC21 (configuration not stated) [Tetrahydrocannabinol-7-oic acid],scaled lipid accumulation score,[2],≤ -0.021
COc1cc(CNC(=O)CCCCCCC(C)C)c(I)cc1O,scaled lipid accumulation score,[2],≤ 0
COc1cc2c3cc1Oc1cc(ccc1O)C[C@@H]1c4c(cc(OC)c(O)c4Oc4cccc(c4)C[C@@H]3N(C)CC2)CC[N+]1(C)C [Tubocurarine chloride pentahydrate (+)],scaled lipid accumulation score,,0.039
COc1ccc2[nH]cc(C3=CCNCC3)c2c1.COc1ccc2[nH]cc(C3=CCNCC3)c2c1.O=C(O)CCC(=O)O,scaled lipid accumulation score,[1],1.68 (active)
"COc1ccc2[nH]c3c(c2c1)CCNC3 [6-Methoxy-1,2,3,4-tetrahydro-9H-pyrido[3,4b] indole]",scaled lipid accumulation score,[1],0.691
CCCOc1ccc2[nH]cc(C3=CCNCC3)c2n1,scaled lipid accumulation score,[1],0.748
O=c1ccc2[nH]cc(C3=CCNCC3)c2[nH]1,scaled lipid accumulation score,[1],0.084 and ≤ -0.006
N#Cc1ccc(N2CCN(C(=O)COc3ccc4[nH]cc(CCN)c4c3)CC2)cc1 [Donitriptan hydrochloride],scaled lipid accumulation score,[1],≤ 0
CN1CC[C@@H]2CN3CCc4cccc(c43)[C@@H]2C1 [SDZ SER 082 fumarate],scaled lipid accumulation score,[1],≤ -0.006
CCCCCC(=O)N[C@H]1CCOC1=O [N-hexanoyl-L-Homoserine lactone],scaled lipid accumulation score,[2],≤ 0
CO[C@H](C/C=C\C=C\CC/C=C/C[C@H](C)/C=C/C(=C\C(=O)O)CC(=O)O)/C(C)=C\C=C(/C)C(=O)O [Bongkrekic acid],scaled lipid accumulation score,[2],≤ -0.014
N#CC(C#N)=Cc1ccc(O)cc1 [Tyrphostin-8],scaled lipid accumulation score,library stock concentration: 29.4 mM,≤ -0.012
CC(Cc1ccc(OCC(=O)O)cc1)NCC(O)c1cccc(Cl)c1 (configuration not stated),scaled lipid accumulation score,[1],0.056
"COc1ccc(CC2c3cc(OC)c(OC)cc3CCN2C)cc1OC (racemic) [Laudanosine (R,S)]",scaled lipid accumulation score,,≤ 0
COc1cc2c(cc1O)[C@@H]1Cc3ccc(OC)c(O)c3CN1CC2 [Scoulerine],scaled lipid accumulation score,,0.07
COc1cc2c(cc1O)C(CCc1ccc(Cl)cc1)N(C)CC2.Cl (configuration not stated),scaled lipid accumulation score,[1],0.872 (active)
C/C1=C/C(=O)O[C@@H]2C[C@@H](CC[C@H](C)/C=C\CC1)O[C@@](O)([C@@H]1CSC(=O)N1)C2 [Latrunculin B],scaled lipid accumulation score,library stock concentration: 12.6 mM,0.632
